Experimental findings from PubChem BioAssay (NCATS) are described below.

The nature of test [1]: Quantitative High-Throughput drug screen in 47 multiple myeloma cell lines against the NCATS MIPE library collection: MMM1_PLB cell viability assay (AID 1918976). Also: potency is read from the fitted curve at half-maximal effect; nearly all actives have a fitted effect of over 35% in size. The conditions noted are these: MMM1 myeloma cells viability, CellTiter-Glo, 48 h; series mostly up to 45.8 µM. In a few lines: (§1)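 Cells were exposed to library compounds for 48 hours, after which ATP was measured by CellTiter-Glo. Signal was taken as median relative luminescence units.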

Test [2] can be described thus: Quantitative High-Throughput drug screen in 47 multiple myeloma cell lines against the NCATS MIPE library collection: NCIH929_DSMZ cell viability assay (AID 1918978). Also: nearly all actives have a fitted effect of over 35% in size. Also: potency is read from the fitted curve at half-maximal effect. The conditions noted are these: NCI-H929 myeloma viability, CellTiter-Glo ATP, 48 h; series mostly up to 45.8 µM. In short, it runs like this:
as §1
(ATP-based viability assays read luminescence as a measure of living cells.)

Test [3] is described as follows: Quantitative High-Throughput drug screen in 47 multiple myeloma cell lines against the NCATS MIPE library collection: OCIMY1_PLB cell viability assay (AID 1918979). Also: nearly all actives have a fitted effect of over 35% in size. Also: potency is read from the fitted curve at half-maximal effect. Particulars: OCI-MY1 myeloma viability, CellTiter-Glo ATP, 48 h; series mostly up to 45.8 µM. In a few lines: as §1
Test [4] can be described thus: Quantitative High-Throughput drug screen in 47 multiple myeloma cell lines against the NCATS MIPE library collection: MM1S_ATCC cell viability assay (AID 1918980). Also: nearly all actives have a fitted effect of over 45% in size. Also: potency is read from the fitted curve at half-maximal effect. The conditions noted are these: MM1S myeloma viability, CellTiter-Glo ATP luminescence, 48 h; series mostly up to 45.8 µM. In a few lines:
as §1

Test [5] can be described thus: Quantitative High-Throughput drug screen in 47 multiple myeloma cell lines against the NCATS MIPE library collection: MM1R_ATCC cell viability assay (AID 1918981). Also: nearly all actives have a fitted effect of over 35% in size. Also: potency is read from the fitted curve at half-maximal effect. Particulars: MM1R multiple myeloma cells, CellTiter-Glo viability, 48 h; series mostly up to 45.8 µM. In a few lines: as §1
Test [6] can be described thus: Quantitative High-Throughput drug screen in 47 multiple myeloma cell lines against the NCATS MIPE library collection: L363_DSMZ cell viability assay (AID 1918984). Also: nearly all actives have a fitted effect of over 40% in size. Also: potency is read from the fitted curve at half-maximal effect. The conditions noted are these: L363 myeloma viability, CellTiter-Glo ATP luminescence, 48 h; series mostly up to 45.8 µM. In short, it runs like this: as §1
A short description of test [7]: Quantitative High-Throughput drug screen in 47 multiple myeloma cell lines against the NCATS MIPE library collection: MOLP8_DSMZ cell viability assay (AID 1918977). Also: nearly all actives have a fitted effect of over 45% in size. Particulars: MOLP8 myeloma viability, CellTiter-Glo ATP luminescence, 48 h; series mostly up to 45.8 µM. In short, it runs like this: as §1
A short description of test [8]: Quantitative High-Throughput drug screen in 47 multiple myeloma cell lines against the NCATS MIPE library collection: LP1_DSMZ cell viability assay (AID 1918982). Also: nearly all actives have a fitted effect of over 35% in size. Also: potency is read from the fitted curve at half-maximal effect. The conditions noted are these: LP1 myeloma viability, CellTiter-Glo ATP luminescence, 48 h; series mostly up to 45.8 µM. In a few lines:
as §1

A short description of test [9]: Quantitative High-Throughput drug screen in 47 multiple myeloma cell lines against the NCATS MIPE library collection: KMS28PE_JCRB cell viability assay (AID 1918983). Also: nearly all actives have a fitted effect of over 35% in size. Also: potency is read from the fitted curve at half-maximal effect. The conditions noted are these: KMS28PE multiple myeloma viability, CellTiter-Glo ATP, 48 h; series mostly up to 45.8 µM. In a few lines:
as §1

Test [10] can be described thus: Quantitative High-Throughput drug screen in 47 multiple myeloma cell lines against the NCATS MIPE library collection: KMS26_JCRB cell viability assay (AID 1918975). Also: potency is read from the fitted curve at half-maximal effect; nearly all actives have a fitted effect of over 45% in size. Particulars: KMS26 myeloma cells viability, CellTiter-Glo ATP, 48 h; series mostly up to 45.8 µM. In a few lines:
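qHTS of the MIPE 4.0 collection: 500 myeloma cells/well, 48 h drug exposure at 37C in 5% CO2, then CellTiter-Glo for 5 min at room temperature before luminescence reading.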

Inconclusive results are not listed. Activity calls are given as the source filed them. Calls follow the shape of the dose curve; as a rule, active = well fitted curve in the direction sought with a large enough effect; inconclusive = small, poorly fitted or top-dose-only effect, or another doubt; inactive = no such curve, though single readings can be large; an effect the other way counts as inactive or inconclusive.

As to `COc1cccc(-c2ccc(NC(=O)C3=C(C(=O)O)CCC3)c(F)c2)c1`, the Potency in test [1] was 20.9 µM (active); in test [2], 20.9 µM (active); in test [4] it was 3.72 µM (active); in [5], 23.5 µM (active). In addition, the Potency entry in test [3] and in test [6] was “inactive” each time.

With `CC(C)Nc1cc(C(F)(F)F)cc2nc(NC(=O)c3cccnc3)nn12`, the Potency in test [1] is 1.87 µM (active). Besides, the Potency result in test [7], in test [2], in test [3], in test [5], in test [8] and in test [9] was “inactive” each time. Also, in [6], the Potency entry was “inactive”.

Regarding `COc1cc2c(Nc3ccc(NC(=O)c4ccccc4)cc3)ncnc2cc1OCCCN1CCOCC1`, the Potency in test [10] is 37.2 µM (active); in [3] it was 23.5 µM (active). In addition, the Potency result in [6] was “inactive”.

As to `CC(=O)SC[C@@H](C)C(=O)N1CCC[C@H]1C(=O)N[C@@H](Cc1ccccc1)C(=O)O`, the Potency in test [1] was 1.87 µM (active). In addition, the Potency result in test [7], in test [2], in [3], in [5] and in test [8] was “inactive” each time.

For `Cc1ccc2nc(NC(=O)CSc3nc4c(c(=O)n3-c3ccccc3)SCC4)sc2c1`, the Potency in test [10] is 23.5 µM (active); in test [4], 13.2 µM (active); in [5] it was 16.6 µM (active); in test [8], 8.33 µM (active); in test [9], 23.5 µM (active); in [6], 11.8 µM (active).

Regarding `CC(=O)OCCN1C(=O)c2c(C)nc3ccc(S(=O)(=O)N4CCOCC4)cc3c2C1=O`, the Potency entry in [7], in [5], in test [8], in test [9] and in [6] was “inactive” each time.

For `C[C@]12CC[C@H](O)CC1=CCC1C2CC[C@]2(C)C(n3cnc4ccccc43)=CCC12` (some centres not stated), the Potency entry in test [3], in test [4] and in test [6] was “inactive” throughout.

Take `Nc1ccn([C@@H]2O[C@H](CO)[C@H](O)C2(F)F)c(=O)n1`: the Potency in test [2] was 0.264 µM (active); in test [4] it was 0.0187 µM (active); in [5], 0.0093 µM (active); in test [9], 0.469 µM (active).

As for `CCNC(=O)Nc1ccc2ncc(Nc3ccc(C)cc3)nc2n1`, in test [1], the Potency was 14.8 µM (active). The Potency entry in [9] was “inactive”.

With `Cc1cnc(-c2cnc(NCCNc3ccc(C#N)cn3)nc2-c2ccc(Cl)cc2Cl)[nH]1`, in [6], the Potency result is “inactive”.

`COC(=O)C[C@](O)(CCCC(C)(C)O)C(=O)O[C@@H]1C(OC)=C[C@]23CCCN2CCc2cc4c(cc2[C@H]13)OCO4`: the Potency entry in [7], in test [2], in test [3], in test [4] and in test [8] was “inactive” throughout.

`CNC(=O)CN1CCC(Oc2cc3c(Nc4cccc(Cl)c4F)ncnc3cc2OC)CC1`: the results for the Potency in test [2], in [4] and in test [9] were 0.059 µM (active), 0.0105 µM (active) and 0.0833 µM (active), respectively.

For the molecule `COc1ccc(CC2SC(=O)NC2=O)cc1C(=O)NCc1ccc(C(F)(F)F)cc1` (configuration not stated), the Potency entry in test [7], in [2], in test [5], in test [8] and in test [9] was “inactive” in each case.

Consider `CN(C)CC(C)(C)CNc1nn2c(-c3ccccc3)nnc2cc1C1CCC1`, for which the Potency result in test [3] and in test [8] was “inactive” in each case. Also, the Potency in test [4] is 0.166 µM (active).

On to `CC(C)(C)c1cc(C(C)(C)C)c(NC(=O)c2c[nH]c3ccccc3c2=O)cc1O`, for which the Potency entry in test [2], in [4], in [5], in [8] and in test [9] was “inactive” throughout.

Turning to `Cc1c(C)n(Cc2ccc(-c3ccccc3C(=O)O)cc2)c2ccc(C(=O)N[C@@H](C)c3ccc([N+](=O)[O-])cc3)cc12`, the Potency in test [2] is 26.4 µM (active); in test [4], 5.26 µM (active); in test [6], 0.0935 µM (active). For the same molecule, the Potency entry in test [8] and in test [9] was “inactive” throughout.

With `CC1(C)O[C@@H]2C[C@@H]3[C@H]4C[C@@H](F)C5=CC(=O)C=C[C@]5(C)[C@@]4(F)[C@@H](O)C[C@]3(C)[C@]2(C(=O)CO)O1`, the values for the Potency in test [1], in test [4] and in test [6] were 0.0105 µM (active), 0.0118 µM (active) and 0.0372 µM (active), respectively. In addition, the Potency entry in test [5] was “inactive”.

Consider `NC(=O)c1cccc2cn(-c3ccc([C@@H]4CCCNC4)cc3)nc12`, for which the Potency result in test [7] and in [8] was “inactive” each time.

`Cc1c(NC(=O)OC[C@@H]2COCCN2)cn2ncnc(Nc3ccc4c(cnn4Cc4cccc(F)c4)c3)c12`: in test [3], the Potency result was “inactive”.
